Records with an inconclusive call do not appear. The source made the active and inactive calls. Unless noted, the call rests on the fitted dose curve; in most records, active means well fitted curve in the direction sought with a large enough effect; inconclusive means small, poorly fitted or top-dose-only effect, or another doubt; inactive means no such curve, though single readings can be large; an effect the other way counts as inactive or inconclusive.
Legend:
[1] = qHTS for differential inhibitors of proliferation of Plasmodium falciparum line 7G8 (AID 1815);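 further: parasite growth measured after three days of incubation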
[2] = qHTS for differential inhibitors of proliferation of Plasmodium falciparum line W2 (AID 1883); conditions: Potency: Plasmodium falciparum W2 proliferation inhibition;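 further: parasites grown with compound for 72 h before lysis and staining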
[3] = biological target: Pyruvate kinase (Leishmania mexicana) (UniProt Q27686); assay: qHTS Validation Assay for Activators of Leishmania Mexicana Pyruvate Kinase (AID 959)
How it was run: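 Mutant LmPYK (E451W), 0.2 nM, plus 0.5 mM PEP and 0.1 mM ADP in 50 mM imidazole pH 7.2 containing 0.01% Tween 20 and 0.05% BSA. Incubated 1 h at room temperature; luminescence via PKLight, normalized to DMSO.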

[4] = biological target: Lysosomal acid glucosylceramidase (Homo sapiens) (UniProt P04062); assay: Glucocerebrosidase-p2 (AID 348; in the data active means potency below about 10 µM; further: potency means the concentration at half of the fitted maximal effect); conditions: purified GBA, blue fluorogenic substrate, 40 min
How it was run: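 Compounds titrated from 0.6 nM upwards against 0.2 nM enzyme in pH 5.9 citric acid/KH2PO4, taurocholate, tween-20; blue fluorogenic substrate 80 uM, 40 min room temperature, stopped and read Ex 365/Em 440 for AC50.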

[5] = S16 Schwann cell viability assay (CellTiter-Glo assay) (AID 624031);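 further: cellular ATP luminescence as a viability measure; nearly all actives have a fitted effect of over 70% in size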
How it was run: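 Native S16 Schwann cells (rat), serum-containing medium, overnight attachment then 24 h drug exposure at 37 °C/5% CO2. CellTiter-Glo ATP signal; normalized to cell-free and vehicle wells.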

[6] = S16 Schwann cell PMP22 intronic element firefly luciferase assay (AID 624032); further: nearly all actives have a fitted effect of over 30% in size
How it was run: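 Luciferase reporter of PMP22 intronic-element expression in stably transfected S16 rat Schwann cells, read by ONE-Glo luminescence after 24 h compound exposure at 37 C. Activity scaled between DMSO (0%) and positive-control PTC124; concentration-effect curves quality-classified.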

[7] = S16 Schwann cell PMP22 intronic element beta-lactamase assay (AID 624044; calls by dose curve; further: nearly all actives have a fitted effect of over 15% in size)
How it was run: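 Rat S16 Schwann cells with beta-Lac driven by a PMP22 intronic element, compound-treated 24 h at 37 °C. LiveBLAzer FRET B/G read: 460 nm normalized to potassium clavulanate vs DMSO; 535 nm FRET as viability; concentration-effect curves classified.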

[8] = system: AA1029; assay: qHTS profiling for inhibitors of Plasmodium falciparum proliferation (AID 504749); further: nearly all actives have a fitted effect of over 60% in size; conditions: P. falciparum in erythrocytes, SYBR Green DNA, 72 h; series mostly up to 28.7 µM
How it was run: (§1)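 Infected RBCs, 0.3% parasitemia/2.5% Hct final; cpd 72 h, 37 C, 5% CO2; lysis buffer with saponin/triton/SYBR Green I, o/n RT dark; FI 485/535; norm. to artemisinin (0.29 uM) and DMSO.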

[9] = system: CP211; assay: as above; conditions: P. falciparum in erythrocytes, SYBR Green DNA, 72 h; series mostly up to 28.7 µM
How it was run: as §1

[10] = system: CP217; assay: as above; conditions: P. falciparum in erythrocytes, SYBR Green DNA, 72 h; series mostly up to 28.7 µM
How it was run: as §1

[11] = system: CP250; assay: as above; conditions: P. falciparum in erythrocytes, SYBR Green DNA, 72 h; series mostly up to 28.7 µM
How it was run: as §1

[12] = system: CP252; assay: as above; conditions: P. falciparum in erythrocytes, SYBR Green DNA, 72 h; series mostly up to 28.7 µM
How it was run: as §1

[13] = system: CP256; assay: as above; conditions: P. falciparum in erythrocytes, SYBR Green DNA, 72 h; series mostly up to 28.7 µM
How it was run: as §1

[14] = system: CP260; assay: as above; conditions: P. falciparum in erythrocytes, SYBR Green DNA, 72 h; series mostly up to 28.7 µM
How it was run: as §1

[15] = system: CP297; assay: as above; conditions: P. falciparum in erythrocytes, SYBR Green DNA, 72 h; series mostly up to 28.7 µM
How it was run: as §1

[16] = system: N140; assay: as above; conditions: P. falciparum in erythrocytes, SYBR Green DNA, 72 h; series mostly up to 28.7 µM
How it was run: as §1

[17] = system: PC15; assay: as above; conditions: P. falciparum in erythrocytes, SYBR Green DNA, 72 h; series mostly up to 28.7 µM
How it was run: as §1

[18] = Counterscreen for APE1 Inhibitors: Fluorescent Dye Displacement Validation Assay (AID 1707)
How it was run: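 Thiazole Orange (250 nM) bound to 50 nM TAMRA-labelled dsDNA with tetrahydrofuran abasic site; displacement by DNA-binding compounds lowers fluorescence. Buffer 50 mM Tris-HCl pH 7.5, 50 mM NaCl, 2 mM MgCl2, 0.01% Tween-20; endpoint read at 480/540 nm.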

[19] = biological target: Rap guanine nucleotide exchange factor 4 (Homo sapiens) (UniProt Q8WZA2); assay: Confirmatory qHTS for antagonist of cAMP-regulated guanine nucleotide exchange factor 4 (EPAC2) (AID 1645885); further: nearly all actives have a fitted effect of over 25% in size
[20] = biological target: Phospholipid hydroperoxide glutathione peroxidase GPX4 (Homo sapiens) (UniProt P36969); assay: Primary qHTS Assay for Inhibitors of Recombinant Selenoprotein Glutathione Peroxidase 4 (GPX4) (AID 1845192); conditions: outcome: dose series up to 50 µM unless noted; further: nearly all actives have a fitted effect of over 65% in size
How it was run: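 NADPH consumption, followed by fluorescence at 340/450 nm between 0 and 15 min, reports GPX4 activity via coupled glutathione reductase (100 nM). Enzyme 200 nM was pre-exposed to compound 30 min; 0.5 mM cumene hydroperoxide and 1 mM GSH served as substrates.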

Measured: Potency

Sequence of Phospholipid hydroperoxide glutathione peroxidase GPX4 (Homo sapiens) (P36969 whole entry, looked up): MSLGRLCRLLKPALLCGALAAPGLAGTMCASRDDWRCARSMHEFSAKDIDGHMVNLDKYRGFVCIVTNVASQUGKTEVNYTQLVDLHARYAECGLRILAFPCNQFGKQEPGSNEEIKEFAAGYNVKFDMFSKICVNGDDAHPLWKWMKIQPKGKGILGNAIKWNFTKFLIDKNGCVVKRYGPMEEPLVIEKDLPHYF
Sequence of Rap guanine nucleotide exchange factor 4 (Homo sapiens) (Q8WZA2 whole entry, looked up): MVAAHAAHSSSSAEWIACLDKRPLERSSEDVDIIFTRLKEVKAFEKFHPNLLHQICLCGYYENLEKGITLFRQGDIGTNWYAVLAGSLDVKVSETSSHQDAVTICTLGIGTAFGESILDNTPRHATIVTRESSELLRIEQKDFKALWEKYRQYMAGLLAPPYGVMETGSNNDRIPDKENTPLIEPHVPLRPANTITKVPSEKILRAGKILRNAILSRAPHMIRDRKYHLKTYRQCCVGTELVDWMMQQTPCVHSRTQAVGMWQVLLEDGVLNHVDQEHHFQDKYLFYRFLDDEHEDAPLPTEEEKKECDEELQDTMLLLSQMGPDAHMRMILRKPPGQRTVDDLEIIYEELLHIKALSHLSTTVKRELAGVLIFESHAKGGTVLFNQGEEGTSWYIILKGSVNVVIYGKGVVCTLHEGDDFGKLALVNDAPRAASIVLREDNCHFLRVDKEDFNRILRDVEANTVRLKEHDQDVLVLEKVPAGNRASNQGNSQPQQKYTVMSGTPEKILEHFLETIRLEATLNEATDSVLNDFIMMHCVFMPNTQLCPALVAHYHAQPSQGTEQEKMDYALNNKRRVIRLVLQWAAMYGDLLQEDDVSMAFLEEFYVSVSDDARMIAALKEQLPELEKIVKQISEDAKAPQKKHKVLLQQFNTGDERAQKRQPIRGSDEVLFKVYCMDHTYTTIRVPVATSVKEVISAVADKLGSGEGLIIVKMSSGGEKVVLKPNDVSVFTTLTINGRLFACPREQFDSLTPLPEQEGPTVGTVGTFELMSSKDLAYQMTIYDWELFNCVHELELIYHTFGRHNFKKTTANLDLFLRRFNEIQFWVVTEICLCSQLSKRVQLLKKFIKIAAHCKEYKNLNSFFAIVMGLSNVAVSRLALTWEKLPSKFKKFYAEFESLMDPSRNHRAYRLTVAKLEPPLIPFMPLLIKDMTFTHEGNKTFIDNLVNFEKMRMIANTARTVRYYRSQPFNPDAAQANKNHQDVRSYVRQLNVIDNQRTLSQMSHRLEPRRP
Sequence of Lysosomal acid glucosylceramidase (Homo sapiens) (P04062 whole entry, looked up): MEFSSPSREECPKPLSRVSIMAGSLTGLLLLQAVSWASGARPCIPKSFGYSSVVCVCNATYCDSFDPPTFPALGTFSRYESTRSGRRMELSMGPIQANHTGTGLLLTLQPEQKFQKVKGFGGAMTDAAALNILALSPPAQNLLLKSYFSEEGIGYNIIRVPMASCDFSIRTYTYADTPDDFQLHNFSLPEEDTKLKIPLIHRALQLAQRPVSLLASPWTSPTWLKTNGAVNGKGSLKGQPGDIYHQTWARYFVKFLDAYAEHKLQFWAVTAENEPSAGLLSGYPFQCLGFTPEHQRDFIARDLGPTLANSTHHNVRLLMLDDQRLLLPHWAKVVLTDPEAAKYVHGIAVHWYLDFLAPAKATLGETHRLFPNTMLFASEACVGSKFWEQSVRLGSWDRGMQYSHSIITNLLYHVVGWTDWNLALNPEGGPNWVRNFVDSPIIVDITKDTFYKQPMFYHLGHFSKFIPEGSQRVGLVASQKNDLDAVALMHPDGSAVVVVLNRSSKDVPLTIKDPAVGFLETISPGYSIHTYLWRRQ
Sequence of Pyruvate kinase (Leishmania mexicana) (Q27686 2-499 E452W): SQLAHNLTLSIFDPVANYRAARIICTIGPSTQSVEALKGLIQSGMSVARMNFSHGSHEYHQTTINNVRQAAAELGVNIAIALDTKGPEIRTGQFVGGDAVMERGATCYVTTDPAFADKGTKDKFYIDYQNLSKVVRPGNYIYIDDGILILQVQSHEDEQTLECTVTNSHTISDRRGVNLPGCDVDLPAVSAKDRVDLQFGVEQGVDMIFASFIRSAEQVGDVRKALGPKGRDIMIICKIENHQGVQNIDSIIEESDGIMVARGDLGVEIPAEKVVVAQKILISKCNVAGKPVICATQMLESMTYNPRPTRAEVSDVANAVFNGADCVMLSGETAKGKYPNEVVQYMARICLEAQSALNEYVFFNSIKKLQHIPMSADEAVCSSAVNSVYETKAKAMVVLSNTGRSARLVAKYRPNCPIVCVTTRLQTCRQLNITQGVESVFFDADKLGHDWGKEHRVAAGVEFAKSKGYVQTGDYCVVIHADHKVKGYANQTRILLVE

CCCCCCCCCCCCC/C=C/[C@@H](O)[C@@H](N)CO
inactive: [1] | [2]

N[C@]1(C(=O)O)CCc2cc(C(=O)O)ccc21
active: [3] 15.8 µM

COC(=O)[C@@H]1[C@@H]2C[C@H]3c4[nH]c5ccccc5c4CCN3C[C@@H]2CC[C@@H]1O
inactive: [4] > 11.4 µM | [5] | [6] | [7] | [8] | [9] | [10] | [11] | [12] | [13] | [14] | [15] | [16] | [17]

COc1ccccc1NC(=O)Nc1nc(-c2cccnc2)nc2ccccc12
inactive: [18]

S=C(S)O[C@@H]1C[C@@H]2C[C@H]1[C@@H]1CCC[C@H]21
inactive: [19]

CN(C)CCCSC(=N)N
inactive: [19]

N[C@H](Cc1cnc[nH]1)C(=O)O
inactive: [20]

CNC(=O)[C@H]1O[C@@H](n2cnc3c(NCc4cccc(I)c4)nc(Cl)nc32)[C@H](O)[C@@H]1O
inactive: [20]

CCOC(=O)C(CCc1ccccc1)NC1CCc2ccccc2N(CC(=O)O)C1=O (stereo not given)
inactive: [7]

C[C@@H](C(=O)O)c1ccc(-c2ccccc2)c(F)c1
inactive: [5] | [6] | [8] | [9] | [10] | [11] | [12] | [13] | [14] | [15] | [16] | [17]

From PubChem BioAssay (NCATS)
